PubChem BioAssay AID463173 (ICCB-Longwood Screening Facility, Harvard Medical School, 2010)
The whole screen tested about 52,000 compounds, of which about 4,300 (8.3%) were called active. No stated cut-off is given here; in the data, active means survival mostly below about 52% (no sharp cut-off); inactive means mostly above about 56%. Shown is part of a subset that was picked to be rich in actives.

These compounds were tested on DeltatarO mutant (assay: S. aureus survival, RN4220 and DeltatarO strains – OD600, teichoic acid synthesis inhibitors, primary screen (AID 463173)). Settings: S. aureus RN4220 wild type/DeltatarO growth, OD600, 18 h, stronger effect = lower value, screened at 18.75 µg/mL (by protocol).
`CCOC(=O)N1CCC(NC(=O)c2cnn(-c3ccc(OC)cc3)c2C2CCN(C(=O)OC(C)(C)C)CC2)CC1` was tested, and the survival was 84% (inactive). For `CCOC(=O)C1CCCN(C(=O)c2cc3c(Cl)nc4ccccc4c3s2)C1` (stereo not drawn), the survival was 26% (active). In the case of `Cc1ccc(C)c(NC(=O)C(NS(=O)(=O)c2ccc3c(c2)CCC(=O)N3)c2ccccc2)c1` (stereo not drawn), the survival is reported as 113% (inactive). `Cc1cc(C)cc(N2CCn3c2nc2c3c(=O)n(CCCc3ccccc3)c(=O)n2C)c1` was tested, and the survival was 67% (inactive). `Cc1ccc(CNC(=O)C2CCN(S(=O)(=O)c3ccc(F)cc3)CC2)cc1` was tested, and the survival was 62% (inactive). `CC(=O)c1cc(-c2ccc(F)cc2)n(CCC(=O)NCc2ccc(C)cc2)c1C` was tested, and the survival was 73% (inactive). In the case of `COc1ccc(CN2CCN(c3ncnc4sc5c(c34)CC(C)CC5)CC2)cc1F` (stereo not drawn), the survival is reported as 83% (inactive). In the case of `c1ccc(CSc2nc3ncccc3[nH]2)cc1`, the survival is reported as 93% (inactive). `CCCOc1cccc(C(=O)Nc2ccc(-c3nc4ccccc4o3)cc2)c1` was tested, and the survival was 77% (inactive). With `O=C(CC1(O)C(=O)N(CCc2ccccc2)c2ccc(Br)cc21)c1ccccc1` (stereo not drawn) the survival was 25% (active). In the case of `COc1ccc(NC(=O)CCn2c(-c3ccc(F)cc3)cc(C(C)=O)c2C)c(OC)c1`, the survival is reported as 124% (inactive). With `CC(CNC(=O)c1csc2c1CCCCC2)c1ccccc1` (stereo not drawn) the survival was -1% (active). In the case of `CCCSc1ncc(Cl)c(C(=O)Nc2sc(C(C)=O)c(C)c2C(=O)OCC)n1`, the survival is reported as 51% (inactive). For `CCOc1ccccc1CNS(=O)(=O)c1cnc(N)nc1`, the survival was 79% (inactive). With `Cc1ccc2c(=O)c(C(=O)c3ccc(F)cc3)cn(CC(=O)Nc3ccc4c(c3)OCCO4)c2n1` the survival was 77% (inactive). `CN(C)c1ccc(CNC(=O)C2COc3ccccc3C2)cc1` (stereo not drawn) was tested, and the survival was 32% (active). In the case of `Cc1ccc(-n2nc3c(=O)n(C(C)C(=O)NCc4ccccc4C)nc(C)c3c2C)cc1` (stereo not drawn), the survival is reported as 94% (inactive). With `NC(=O)c1ccc(NC(=O)C2CCN(S(=O)(=O)Cc3ccccc3)CC2)cc1` the survival was 87% (inactive). With `Cc1cccc(N2C(=O)C(CC(=O)Nc3cccc(F)c3)N(CCc3ccncc3)C2=O)c1` (stereo not drawn) the survival was 75% (inactive). In the case of `COc1ccc(C(=O)Nc2ccccc2-c2nc(-c3ccc(OC)cc3)no2)cc1`, the survival is reported as 48% (inactive). With `CCc1ccc(C2C(C#N)=C(N)Oc3cc(N)ccc32)cc1` (stereo not drawn) the survival was 102% (inactive). In the case of `CCc1nnc(NC(=O)CSC2=NC(=O)C(NC(C)=O)C(=O)N2)s1` (stereo not drawn), the survival is reported as 99% (inactive). In the case of `Cc1ccc(C)c(NC(=O)Cn2ncc3c(C)n(Cc4ccc(F)cc4)c(C)c3c2=O)c1`, the survival is reported as 71% (inactive). With `CCOCCCNC(=O)c1cc2c(=O)[nH]c3ccccc3c2n1C` the survival was 116% (inactive). With `COc1cc2c(cc1OC)-c1n[nH]c(=S)n1C(C)(C)C2` the survival was 90% (inactive). `CCCC(=O)Nc1nnc(SCc2cc(=O)n3ccccc3n2)s1` was tested, and the survival was 87% (inactive). With `CCC(=O)C1=C(c2cccc([N+](=O)[O-])c2)N(C(=O)CC)n2c(nnc2-c2ccccc2)S1` the survival was 8% (active). `Cc1ccc(NC(=O)c2cc(-c3ccc4c(c3)OCO4)on2)cc1` was tested, and the survival was 75% (inactive). `O=C(CCCn1c(=O)c2cccn2c2ccc(F)cc21)NCc1ccc(Cl)cc1` was tested, and the survival was 38% (active). For `CCCCOc1ccc(C(=O)NCCc2sc(-c3ccc(OC)c(OC)c3)nc2C)cc1`, the survival was 72% (inactive). For `CCCOc1ccc(-c2nonc2NC(=O)c2ccco2)cc1OCCC`, the survival was 111% (inactive). `CCOc1ccc(NC(=O)CN(Cc2ccccc2)S(=O)(=O)c2ccc(Cl)cc2)cc1` was tested, and the survival was 78% (inactive). For `Brc1ccc(-c2cc3c(N4CCN(c5ccccc5)CC4)nccn3n2)cc1`, the survival was 194% (inactive). `Cc1c(Cl)cccc1NC(=O)CN(CCc1ccccc1)S(=O)(=O)c1ccccc1` was tested, and the survival was 49% (inactive). In the case of `CCOC(=O)c1cnc2c(C)cc(C)cc2c1NCCN1CCOCC1`, the survival is reported as 32% (active). With `CCN(CC)CCN(C(=O)c1ccc(C(=O)OC)cc1)c1nc2ccc(Cl)cc2s1` the survival was -4% (active). With `O=C1CNC(=O)N1Cc1ccc(F)cc1` the survival was 108% (inactive). With `Cn1c(=O)c2c(nc(SCC(=O)Nc3ccccc3)n2Cc2ccccc2F)n(C)c1=O` the survival was 43% (active). With `COc1ccc(CN2CCCN(CC(=O)Nc3ccc4c(c3)OCCO4)S2(=O)=O)cc1` the survival was 74% (inactive). With `CCCC(=O)Nc1ccc(NC(=O)c2sc3ccccc3c2Cl)cc1` the survival was 109% (inactive). `COc1ccccc1CN(Cc1ccco1)c1cnc(S(C)(=O)=O)nc1C(=O)Nc1ccccc1Cl` was tested, and the survival was 46% (active). `CC(=O)N1CCC2(CC1)OC(=O)C(C)=C2C(=O)Nc1cccc(Cl)c1C` was tested, and the survival was 70% (inactive). `CCCCc1nc2ccccc2n1CC(=O)N(COCC)c1c(C)cccc1CC` was tested, and the survival was -12% (active). `Cc1ccccc1C(=O)OCc1cc(=O)n2nc(-c3cccs3)sc2n1` was tested, and the survival was 117% (inactive). For `Cc1c(Cl)cccc1NC(=O)c1cc(-c2ccc3c(c2)OCO3)on1`, the survival was 69% (inactive). In the case of `CN(C)c1ccc(CNC(=O)C2CCN(c3nc4ccccc4[nH]3)CC2)cc1`, the survival is reported as 63% (inactive). In the case of `COC(=O)Cn1c(C(=O)OC)cc2c1ccn2-c1ccc(F)cc1`, the survival is reported as 93% (inactive). For `COc1cccc(OCCn2c(-c3ccc(Cl)cc3)nc3ccccc3c2=O)c1`, the survival was 51% (inactive). For `COc1ccc(CNC(=O)c2ccc(-c3nc(CSc4ccc(C)cc4)c(C)o3)cc2)cc1OC`, the survival was -1% (active). With `CCOc1cc(C(=O)Nc2cccc(-c3nc4ccccc4o3)c2)cc(OCC)c1OCC` the survival was 51% (inactive). In the case of `COc1ccc(NC(=O)C2CCCN(S(=O)(=O)c3ccc4[nH]c(=O)ccc4c3)C2)cc1Cl` (stereo not drawn), the survival is reported as 82% (inactive). With `CCOc1ccc(C(c2c(O)cc(C)n(CCOC)c2=O)N2CCC(C)CC2)cc1` (stereo not drawn) the survival was 73% (inactive). In the case of `COc1ccc(N2CCN(C(=O)C3CCN(S(=O)(=O)Cc4ccccc4)CC3)CC2)cc1`, the survival is reported as 78% (inactive). With `O=C(Nc1nnc2n1CCS2)c1ccccc1C(F)(F)F` the survival was 93% (inactive). In the case of `CCCOc1ccc(C2c3c(-c4ccccc4O)n[nH]c3C(=O)N2CCc2ccccc2)cc1OCC` (stereo not drawn), the survival is reported as 53% (inactive). In the case of `O=C(O)CC1CCCC(c2ccccc2)C1=O` (stereo not drawn), the survival is reported as 91% (inactive). `Cc1cccc(NC(=O)c2sc3ncnc(N(C)C4CCCCC4)c3c2C)c1C` was tested, and the survival was 118% (inactive). In the case of `CN(C(=O)c1ccc2c(c1)N(Cc1cccc(Cl)c1)C(=O)c1ccccc1S2=O)C1CCCCC1` (stereo not drawn), the survival is reported as 101% (inactive). `CCc1ccc2oc(C(=O)NCC(c3ccc(OC)cc3)N3CCCCC3)c(C)c2c1` (stereo not drawn) was tested, and the survival was 81% (inactive). In the case of `CC(C)(C)NC(=O)COc1ccc(CNc2ccc3c(c2)OCCO3)cc1`, the survival is reported as 87% (inactive). With `CC(C(=O)c1ccccc1)n1cnc2ccccc2c1=O` (stereo not drawn) the survival was 104% (inactive). With `O=C(COc1ccc2ccccc2c1)NC1CC(=O)N(c2ccc(F)cc2)C1` (stereo not drawn) the survival was 69% (inactive). In the case of `CCN1CCN(c2c(S(=O)(=O)c3ccccc3)cnc3ccc(Cl)cc23)CC1`, the survival is reported as 124% (inactive).
